Data on ten compounds can be found in PubChem BioAssay (NCI).

The panel holds about 83,000 compounds, 20% with a hit somewhere; the sample as a whole holds those more often.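 The endpoint reported here, percent growth, reads 100 for growth as untreated, 0 for no net growth and -100 for all cells dead.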 A number with no mark means an inactive call. Calls of active or inactive are those of the source. The calls were made as follows: active = growth percent below 10; inactive = the rest.

Test systems include NCI-H23 lung; NCI-H226 lung; NCI-H322M lung; HOP-62 NSCLC; NCI-H460 lung; HOP-92 NSCLC; NCI-H522 lung; A549/ATCC NSCLC; 786-0 renal; COLO 205 colon.
Holding throughout (experiment): NCI-60 one-dose screen, 48 h (100 = growth as untreated, 0 = no growth, -100 = all killed)
What all share (settings): 10 µM

In the case of `COc1ccc([C@H]2C(C(=O)c3ccc(Cl)cc3)C3(N[C@@H]2c2ccccc2)C(=O)Nc2ccc(Br)cc23)cc1` (stereo not given in full), the growth in the test on NCI-H23 lung was -47.4% (active); with NCI-H226 lung, -42.5% (active); in the test on NCI-H322M lung it was 21.6%; in the test on HOP-62 NSCLC, -8.82% (active); in the test on NCI-H460 lung, -44.4% (active); in the test with HOP-92 NSCLC, -20.6% (active). Further, the growth in the test on NCI-H522 lung is 6.07% (active); in the test with A549/ATCC NSCLC, 17.3%; in the test with 786-0 renal, -17.5% (active); in the test on COLO 205 colon, -92% (active).
As to `CC1(c2ccccc2)NC(=O)N(CC(=O)Nc2ccc(C(=O)/C=C/c3ccc(Cl)cc3)cc2)C1=O` (stereo not given), the growth is 18.6% with NCI-H23 lung; -0.196% (active) with NCI-H226 lung; 51.1% in the test with NCI-H322M lung; 35.6% in the test with HOP-62 NSCLC; 21.5% in the test on NCI-H460 lung; -10.4% (active) with HOP-92 NSCLC. Also, the growth in the test on NCI-H522 lung was 41.4%; with A549/ATCC NSCLC it was 6.84% (active); in the test with 786-0 renal it was -21.5% (active); with COLO 205 colon it was -24.4% (active).
As for `C=CC(=O)Nc1nc(-c2cccc(NS(=O)(=O)c3cccc4c(N(C)C)cccc34)c2)cs1`, the growth in the test on NCI-H23 lung was -3.14% (active); in the test with NCI-H226 lung, 6.89% (active); with NCI-H322M lung, 56.2%; in the test on HOP-62 NSCLC, 31.2%; in the test on NCI-H460 lung, -32.8% (active); with HOP-92 NSCLC, -49.2% (active). Also, the growth in the test with NCI-H522 lung is -76.9% (active); with A549/ATCC NSCLC it was 19.3%; in the test on 786-0 renal, -82.5% (active); in the test with COLO 205 colon, -56.3% (active).
Regarding `C/C(=C\CC/C=C(\C)CC/C=C(\C)CC[C@@H](O)C(C)(C)O)CC/C=C(\C)CC[C@@H](O)C(C)(C)O`, the growth with NCI-H23 lung was 31.8%; in the test with NCI-H226 lung, 38.8%; in the test with NCI-H322M lung it was 98.1%; in the test with HOP-62 NSCLC, 96.6%; with NCI-H460 lung it was 32%; in the test on HOP-92 NSCLC, 26%. The growth in the test on NCI-H522 lung was 21.8%; in the test on A549/ATCC NSCLC, 26.1%; in the test with 786-0 renal it was 47.4%; in the test on COLO 205 colon, 41.9%.
In the case of `CCCCCc1ccc(S(=O)(=O)N(C(C)=O)c2cc(-c3csc(N(C)C(C)=O)n3)ccc2N2CCN(C)CC2)cc1`, the growth in the test with NCI-H23 lung was 43.6%; in the test on NCI-H226 lung, 72.2%; in the test with NCI-H322M lung, 55.8%; with HOP-62 NSCLC it was 51.6%; with NCI-H460 lung it was -41.6% (active); with HOP-92 NSCLC, -2.86% (active). Also, the growth was 55.5% in the test on NCI-H522 lung, 40.1% with A549/ATCC NSCLC, -16.2% (active) with 786-0 renal and -71.6% (active) with COLO 205 colon.
With `Cc1ccc(/C=C/C(=O)c2ccc(NC(=O)CSc3nnc(-c4c[nH]c5ccccc45)n3-c3ccccc3)cc2)c(C)c1`, the growth in the test on NCI-H23 lung is -1.3% (active); in the test with NCI-H226 lung, 33.1%; in the test on NCI-H322M lung it was 75.8%; in the test on HOP-62 NSCLC it was 99.4%; in the test on NCI-H460 lung, -35.8% (active); in the test with HOP-92 NSCLC, 76.8%. Further, the growth in the test with NCI-H522 lung was 25%; in the test with A549/ATCC NSCLC, 54.3%; in the test with 786-0 renal, 65.8%; with COLO 205 colon it was 70.5%.
For `CN1CCN(c2ccc(Nc3nc(NCCCNC(=O)C4CCCCC4)c4sccc4n3)cc2)CC1`, the growth in the test with NCI-H23 lung was 60.3%; in the test with NCI-H226 lung, 81.6%; with NCI-H322M lung, 70%; in the test on HOP-62 NSCLC it was 72.4%; in the test with NCI-H460 lung, 52.9%; in the test with HOP-92 NSCLC, 25.4%. In addition, the growth in the test with NCI-H522 lung is 79.4%; in the test on A549/ATCC NSCLC, 59.5%; with 786-0 renal, 3.18% (active); in the test on COLO 205 colon, 68.8%.
As to `S=c1nc(-c2ccccc2)cc(-c2cc3ccccc3nc2Cl)[nH]1`, the growth in the test with NCI-H23 lung is 78.5%; with NCI-H226 lung, 76.8%; with NCI-H322M lung it was 98.5%; in the test on HOP-62 NSCLC, 72.7%; with NCI-H460 lung, 90.4%; in the test with HOP-92 NSCLC, 75.9%. Further, the growth is 57.8% with NCI-H522 lung, 86.1% in the test with A549/ATCC NSCLC, 90.5% in the test with 786-0 renal and 96.3% with COLO 205 colon.
As to `C/C(=N\N=C\c1ccc(Cl)c([N+](=O)[O-])c1)c1ccc2c(c1)Nc1ccccc1S2`, the growth in the test on NCI-H23 lung was 18.2%; in the test with NCI-H226 lung, -25.2% (active); in the test on NCI-H322M lung, 50%; in the test with HOP-62 NSCLC, 47.5%; in the test on NCI-H460 lung, 1.22% (active); with HOP-92 NSCLC it was 32.6%. For the same compound, the growth is 33.2% with NCI-H522 lung, 60.2% in the test on A549/ATCC NSCLC, 52.1% in the test with 786-0 renal and 32.1% in the test with COLO 205 colon.
As for `CC1(C)CC[C@]2(C(=O)NCCCNCCCCNCCCN)CC[C@]3(C)C(=CC[C@@H]4[C@@]5(C)Cc6c([nH]c7ccccc67)C(C)(C)[C@@H]5CC[C@]43C)[C@H]2C1`, the growth in the test on NCI-H23 lung is 83.7%; with NCI-H226 lung, 71.8%; in the test on NCI-H322M lung it was 101%; in the test on HOP-62 NSCLC it was 85%; with NCI-H460 lung it was 96.5%; in the test on HOP-92 NSCLC, 60.5%. Also, the growth is 79.6% in the test with NCI-H522 lung, 86.5% in the test on A549/ATCC NSCLC, 89.1% in the test on 786-0 renal and 115% in the test with COLO 205 colon.
